Compound activity as filed in PubChem.
IL-1B inflam inh – blocks inflammasome-driven IL-1 beta release | THP-1 LPS/ATP IL-1B secretion, AlphaLISA, 16 h; active compounds read low | activity change, % at 57.5 µM | hit rate 4.7% among 360,000 | AID 743279; in the data active = activity change below about -50%; inconclusive = mostly about -30% to -49%
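THP-1 cells pretreated 1 hr with compounds (up to 57.5 uM final), then stimulated with LPS (250 ng/mL final) plus ATP (1.25 mM final); secreted IL-1B measured by AlphaLISA after 16 hr, decreased signal indicating inhibition.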
DT40 TDP1 CPT – DT40-hTDP1 cell growth loss with CPT; chicken DT40 Tdp1-/-;hTDP1 cells + 20 nM CPT, ATP luminescence, 48 h; Potency, µM (top dose mostly 46.2 µM), without a hit: at the top dose activity change, negative = growth inhibition, hits mostly inhibitors; hit rate 12% among 420,000; AID 686979; note: potency is the fitted concentration of half-maximal effect; nearly all actives have a fitted effect of over 55% in size
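Chicken DT40 Tdp1-/- cells stably complemented with human TDP1 were seeded at 400 cells/well in medium containing 20 nM camptothecin, exposed to pin-transferred compounds, and grown at 37 °C for at least 48 hr. Viability was read as ATP luminescence.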
HT1080 IDH1KD tx – kills HT-1080 cells with IDH1 knockdown; Potency, µM (series often up to 46.1 µM), for inactives: top-dose activity, negative = toxicity, most hits filed as cytotoxic; AID 686971; HT-1080 IDH1 knockdown viability, ATP luminescence, 48 h; hit rate 2% among 360,000;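 note: potency is the fitted concentration of half-maximal effect; 0% = DMSO wells and -100% = cell-free medium wells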
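Knockdown cells (IDH1KD HT-1080) received compounds 2 h after plating at 750 cells/well and were kept 48 h at 37 °C in 5% FBS RPMI. A CellTiter-Glo luminescence read gave % activity for curve fitting.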
uPA generation – inhibitors of cell surface uPA generation; cell surface uPA generation assay, qHTS; Potency, µM (highest dose often 38.3 µM), without a hit: at the highest dose activity change, negative = inhibition, most hits filed as inhibitors; hit rate 0.31% among 330,000; active = well fitted inhibition curve with a large enough effect; inconclusive = small, poorly fitted or top-dose-only effect; inactive = no such curve, though single readings can be large or run the other way; tested in mouse RAW 264.7 cells; note: potency is the fitted concentration of half-maximal effect; nearly all actives have a fitted effect of over 55% in size
TDP1 cell noCPT – qHTS for Inhibitors of human tyrosyl-DNA phosphodiesterase 1 (TDP1): qHTS in cells in absence of CPT. Potency, µM (series often up to 46.2 µM), for the others: top-dose activity change, negative = growth inhibition, usual class: inhibitors. hit rate 15% among 420,000. DT40 Tdp1-/- hTDP1 cells, no CPT, ATP luminescence, 48 h; note: potency is the fitted concentration of half-maximal effect; nearly all actives have a fitted effect of over 55% in size
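Luminescent ATP content (CellTiter-Glo) served as the growth readout. Knockout chicken DT40 cells expressing human TDP1 were exposed to compounds without camptothecin for a minimum 48 hr at 37 °C.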
HT1080NT lethal – kills 2HG-producing HT-1080-NT fibrosarcoma cells. HT-1080-NT fibrosarcoma viability, CellTiter-Glo ATP luminescence, 48 h. Potency, µM (series often up to 46.1 µM), for the others: top-dose activity, negative = less viability, hits mostly cytotoxic. hit rate 1.6% among 360,000;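 note: NT is the 2HG producing partner of a matched IDH1 knockdown line; potency is the fitted concentration of half-maximal effect; 0% = DMSO-treated cells and -100% = media-only wells without cells; nearly all actives have a fitted effect of over 55% in size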
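Luminescent CellTiter-Glo readout after 48 hours of compound exposure at 37 degrees C defined viability of HT-1080-NT cells. Activity was normalized to DMSO wells and cell-free media wells; concentration-response curves were fitted and assigned curve classes.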
* = called active by the depositor; ? = inconclusive; · = no result given. Shown are actives, neighbours in structure and some others; about 19% of the full set was active somewhere. Unless noted, calls come from the whole dose curve; as a rule, active = well fitted curve in the direction sought with a large enough effect; inconclusive = small, poorly fitted or top-dose-only effect, or another doubt; inactive = no such curve, though single readings can be large; an effect the other way counts as inactive or inconclusive. Unless noted, % is set by controls: 0 for no effect and ±100 for the full control effect.

SMILES	IL-1B inflam inh	DT40 TDP1 CPT	HT1080 IDH1KD tx	uPA generation	TDP1 cell noCPT	HT1080NT lethal
Cc1ccc2nc(NC(=O)c3ccc(OCC4CCCO4)cc3)sc2c1 (stereo not drawn)	-110*	13µM*	7.3µM*	2%	15µM*	-23%
CCCC(=O)NC(c1ccco1)c1cc(Cl)c2cccnc2c1O (stereo not drawn)	72	3.7µM*	10µM*	-9%	4.6µM*	?
Cc1ccc(S(=O)(=O)N(C)c2ccc(C(=O)NCC(c3cccs3)N3CCOCC3)cc2)cc1 (stereo not drawn)	-6	21µM*	-11%	1%	?	-4%
CCOC(=O)C(NC(=O)NCc1cccc(C(F)(F)F)c1)(OCC)C(F)(F)F (stereo not drawn)	13	0%	7%	0%	-5%	5%
CC1(C(=O)N2CCCCC2)CCN1C(=O)Cc1ccc(-c2ccccc2)cc1 (stereo not drawn)	1	15µM*	-3%	·	?	-7%
O=S(=O)(c1cnc2ccccc2c1)N1CCN(c2nc(-c3cccs3)nc3ccccc23)CC1	·	-26%	20%	·	-21%	16%
Cc1csc(NC(=O)CSc2nccn2C)n1	14	-4%	10%	0%	18%	12%
COc1cc(/C=C2/NC(=O)N(Cc3ccccc3F)C2=O)cc(OC)c1OC	?	?	-23%	4%	16µM*	-6%
COc1ccc(N=C2NC(=O)/C(=C/c3ccco3)S2)cc1	-55*	?	3%	-21%	?	-2%
COc1ccc(CNC(=O)CCc2c(C)nn(-c3ccc(N4CCOCC4)nn3)c2C)cc1	·	-20%	·	·	-12%	·
N#C/C(=C\Nc1ccc(Cl)cc1)S(=O)(=O)c1ccccn1	-2	1%	-10%	18%	-12%	-19%
COc1cccc2oc3ccc(C#Cc4ccccn4)cc3c(=O)c12	-21	12µM*	-4%	?	?	0%
CC(C)(C)C1CCC(=NNC(=O)c2ccco2)CC1 (stereo not drawn)	-7	-16%	12%	-16%	6%	3%
C/C(=N\Nc1ccc2nncn2n1)c1cccs1	25	15%	0%	0%	-16%	3%
Cc1ccc2sc(N(CCCN(C)C)C(=O)CCS(=O)(=O)c3ccccc3)nc2c1C	-93*	2.3µM*	?	?	2.6µM*	?
O=C(NCc1ccccc1)c1cc2sccc2n1Cc1ccc(Cl)cc1	·	-14%	·	·	-15%	·
Cc1ccc(OCC(=O)c2cc(C)n(Cc3cccs3)c2C)c([N+](=O)[O-])n1	-22	6.5µM*	?	-7%	5.8µM*	?
CC1CC(C)CN(C(C(=O)NC2CCCCC2)c2ccnc3ccccc23)C1 (stereo not drawn)	-4	?	-18%	·	?	-3%
O=C(COc1ccccc1-c1nc(-c2ccccc2)no1)Nc1ccc([N+](=O)[O-])cc1	·	-13%	·	·	2%	·
CN(c1ccc(OCC(=O)Nc2nc3ccccc3s2)cc1)S(=O)(=O)c1ccccc1	-8	-28%	?	-29%	5%	-26%
COc1cc(NC(=O)c2ccc3c(c2)OCCO3)ccc1NC(=O)c1ccccc1Cl	-53*	?	-19%	1%	-26%	-26%
O=C(Nc1nc(-c2ccccn2)cs1)c1ccc(Cl)s1	89	1µM*	4.1µM*	?	0.92µM*	?
CCOc1ccc(CN(C)CC(=O)Nc2ccc([N+](=O)[O-])cc2Cl)cc1	0	?	-9%	6%	18µM*	-4%
COc1ccc(C=O)c(-c2c(-c3ccccc3OC)sc3ccccc23)c1	5	?	?	·	?	?
O=C(/C=C/c1ccccc1)N(Cc1cccc(Cl)c1)C1CCS(=O)(=O)C1 (stereo not drawn)	-23	?	-2%	0%	?	3%
SMILES	IL-1B inflam inh	DT40 TDP1 CPT	HT1080 IDH1KD tx	uPA generation	TDP1 cell noCPT	HT1080NT lethal
CSc1ccc(CCNC(=O)c2ccc3c(c2)nc2n3CCC(C)C2)cc1 (stereo not drawn)	·	21µM*	·	·	13µM*	·
Cc1ccc(S(=O)(=O)c2nnn3c2nc(N2CCN(c4ccc(F)cc4)CC2)c2cc(Cl)ccc23)cc1C	·	-11%	·	·	-9%	·
O=C1CC(c2ccccc2)Cc2[nH]c(=O)c(-c3nc(-c4ccc(Cl)cc4)cs3)cc21 (stereo not drawn)	·	0.58µM*	·	·	0.65µM*	·
Cc1nn(-c2cccc(Cl)c2)c2nc(-c3cccnc3)cc(C(F)(F)F)c12	·	2%	·	·	-14%	·
COC(=O)C1=C(C)N(Cc2ccccc2)C(=O)N[C@H]1c1cccc(F)c1	3	-18%	-3%	3%	-27%	-3%
O=S(=O)(Nc1cc(Sc2ncn[nH]2)c(O)c2ccccc12)c1ccccc1	-95*	1.2µM*	4.6µM*	-13%	2.1µM*	2.3µM*
Cc1ccc(N=C2NC(=O)/C(=C/C=C/c3ccco3)S2)cc1	0	?	7%	-1%	23µM*	3%
Cc1cc2oc(=O)c(CC(=O)NCCCN(C)C)c(C)c2c2occ(C(C)(C)C)c12	-98*	?	5.8µM*	-12%	?	18µM*
Cc1nn2c(-c3ccco3)ccnc2c1-c1ccc(F)cc1	·	-18%	·	·	-16%	·
COc1ccc(CN2C(=O)CNC2=S)cc1	24	-7%	1%	-1%	8%	-3%
COc1ccc(NC(=O)CSc2ccc3nnc(CCNC(=O)c4ccccc4)n3n2)cc1OC	-16	1%	7%	0%	-3%	2%
Cc1ccc(C)c(N2CCN(C(=O)c3cn(CC(C)C)c(=O)c4c3c3ccccc3n4C)CC2)c1	·	?	·	·	23µM*	·
CCC(=O)N(CCC(Cc1ccccc1)c1ccc2c(c1)OCO2)Cc1ccccc1F (stereo not drawn)	-25	7.3µM*	?	2%	4.6µM*	?
Cc1ccc(Cn2c(CCNc3nc(-c4ccc(Cl)c([N+](=O)[O-])c4)cs3)nc3cc(C(=O)NCCCO)ccc32)cc1	10	10µM*	?	?	13µM*	?
CCOc1ccc(CNC(=O)C2CCCN(c3nn4cc(-c5ccc(F)cc5)nc4s3)C2)cc1 (stereo not drawn)	·	21µM*	·	·	23µM*	·
